Measured values as given in PubChem BioAssay (NCI).
Compounds without any hit were thinned out: in the full panel of roughly 83,000, 20% have a hit.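 Activity criterion: percent growth below 10, measured after cells in 96-well plates were exposed to a single compound concentration for 48 hours.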 Values without a mark were called inactive. Active and inactive are the calls of the source.

What was measured:
Test in all cases: NCI-60 one-dose screen, 48 h (100 = growth as untreated, 0 = no growth, -100 = all killed)
Settings in all cases: 10 µM unless noted
[1] = test system: NCI-H226 lung
[2] = test system: NCI-H460 lung
[3] = test system: HOP-92 NSCLC
[4] = test system: NCI-H522 lung
[5] = test system: A549/ATCC NSCLC
[6] = test system: 786-0 renal
[7] = test system: COLO 205 colon
[8] = test system: DU-145 prostate
[9] = test system: HOP-62 NSCLC

SMILES	growth [1]	growth [2]	growth [3]	growth [4]	growth [5]	growth [6]	growth [7]	growth [8]	growth [9]
CNC(=O)c1cc(-c2ccc(NC(=O)Nc3ccc(N4CCOCC4)c(C(F)(F)F)c3)cc2)nc2cccnc12	54.8%	23.9%	57.2%	65.5%	51.6%	25.9%	84.7%	69.6%	
COc1ccc(/C=N/NC(=O)c2[nH]c3ccc(Br)cc3c2-c2ccccc2)o1	49.7%	0.221% (active)	33.2%	-54.6% (active)	30.4%	13.3%	-47.8% (active)	20%	47.6%
Cc1c(Nc2nnc(SCC(=O)Nc3sc4c(c3C#N)CCCC4)s2)c(=O)n(-c2ccccc2)n1C	104%	100%	121%	97.5%	106%	108%	118%	105%	107%
CC(=O)Nc1cc(F)cc(-c2ccc3[nH]cc(-c4ccccc4)c3n2)c1	30.9%	3.95% (active)	0.206% (active)	-67.6% (active)	20.1%	1.48% (active)	-68.2% (active)	39.8%	3.09% (active)
COc1cccc(N2CCN(c3ncnc4c3[nH]c3ccc(F)cc34)C[C@@H]2C)c1	-60.5% (active)	-17.2% (active)	-27.1% (active)	-91.8% (active)	2.18% (active)	-58.5% (active)	-88.5% (active)	-67.3% (active)	-54.2% (active)
COc1ccc(NC2=CC(=O)C(C)=C(C)C2=O)cc1	97.2%	99.6%	172%	82.5%	97.3%	90.5%	107%	105%	99.7%
Oc1c(Cl)cc(Cl)c2ccc(CN3CCCCC3)nc12	48.6%	22.2%	48.6%	34%	44.7%	36.1%	79.9%	44%	48.1%
N#Cc1nc(-c2ccccc2)oc1S(N)(=O)=O	103%	93.3%	77.3%	-44.5% (active)	101%	51.1%	96.7%	82.5%	111%
C[C@@H]1CN(c2ccc3ncc(C#Cc4cncc(C(=O)Nc5ccc(CN6CCN(C)CC6)c(C(F)(F)F)c5)c4)n3n2)C[C@H](C)O1	-48.8% (active)	-77.7% (active)	-44.4% (active)	-78.8% (active)	-82.5% (active)	-74.8% (active)	-76.8% (active)	-97.5% (active)	
C#C[C@]1(O)CC[C@H]2[C@@H]3CC=C4c5sc(-c6ccc(F)cn6)nc5CC[C@]4(C)[C@H]3CC[C@@]21C	55.8%	10.4%	49.2%	56.9%	37.2%	-62.5% (active)	92.2%	47.3%	24.6%
O=C1c2c(c3c4cc(Br)ccc4[nH]c3c3ccc4ccccc4c23)C(=O)N1CCO	88.9%	62.5%	103%	76.5%	91.7%	100%	92%	103%	96.3%
Clc1ccc2oc3c(OCCCn4ccnc4)c4ccccc4nc3c2c1	88.5%	32.6%	53%	44%	62%	46.5%	36%	64.1%	87.4%
CCCC(=O)NC(c1cccnc1)c1cc(C)c2cccnc2c1O (stereo not drawn)	52.6%	19.3%	49.1%	22.2%	48.4%	38.9%	12.7%	47.2%	34.4%
CCN1CCN(S(=O)(=O)c2oc(-c3ccc(Cl)cc3)nc2C#N)CC1	106%	105%	36.7%	-63% (active)	95.6%	-49.7% (active)	65.5%	81.7%	108%
CC(C)(C)Nc1nc2c(OCCc3ccccc3)cccn2c1-c1ccc(Cl)cc1	12.4%	16%	-24.9% (active)	3.18% (active)	16%	26.9%	-3.99% (active)	48.2%	32.4%
O=C1[C@H]2Cc3c([nH]c4ccccc34)[C@@H](c3ccc(Br)cc3)N2C(=O)CN1C1CCN(Cc2ccccc2)CC1	39.5%	30%	28.9%	-36.7% (active)	20.7%	41.1%	12.7%	38.8%	54%

SMILES	growth [1]	growth [2]	growth [3]	growth [4]	growth [5]	growth [6]	growth [7]	growth [8]	growth [9]
C/C(=N/NC(N)=S)c1ccc(Nc2nc(SCC(C)C)nc(-c3ccc(F)cc3)c2C#N)cc1	-16.9% (active)	-62.2% (active)	-39.1% (active)	34.1%	-2.25% (active)	4.53% (active)	16.8%	18.9%	-11.1% (active)
O=c1/c(=C\c2ccc(-c3ccccc3)o2)sc2nc(-c3ccccc3)nn12	109%	106%	90%	98.3%	103%	99.2%	117%	107%	92.8%
CO/N=C1\CCc2c(sc(NC(=O)c3cccc(C(F)(F)F)c3)c2C(N)=O)C1	-10.4% (active)	2.77% (active)	-12.7% (active)	26.5%	-9.56% (active)	1.79% (active)	72.6%	52.9%	-0.189% (active)
CC(C)(C)OC(=O)N1C(=O)c2c(c3c4ccccc4[nH]c3c3ccc4ccccc4c23)C1=O	61.3%	37.3%	87.9%	47.2%	59.7%	77.1%	68.1%	57.3%	52.2%
[Cl][Ru].c1ccc(-c2cccc(-c3ccccn3)n2)nc1.c1ccc(-c2ccnc3c2ccc2c(-c4ccccc4)ccnc23)cc1	80.1%	54.8%	-12.5% (active)	13.3%	60.5%	89.3%	-60% (active)	32.6%	78.7%
N#Cc1c(-c2ccc(Cl)cc2)nc(SCc2ccccc2)nc1N1CCNCC1	89.4%	-45.6% (active)	21.8%	92.4%	66.7%	64.3%	-8% (active)	63.8%	78.9%
C/C(=N\NC(N)=O)c1c(O)sc(=O)[nH]c1=O	101%	106%	104%	98.7%	98.4%	104%	108%	110%	96.6%
COc1ccc(Cc2nn(CC(=O)N/N=C/c3ccc(Cl)cc3)c(=O)c3c(C)noc23)cc1	69.8%	64.9%	89.5%	74.4%	46%	52.6%	102%	93%	
C#Cc1nc(C2=C(C)/C(=N/OCc3ccccc3)CC2)cs1	48.4%	39.6%	-79.2% (active)	-56.9% (active)	84.5%	-95.7% (active)	83.5%	88.5%	55.6%
O=C1c2c(c3c4cccnc4[nH]c3c3ccc4ccccc4c23)C(=O)N1CCO	80.7%	17.6%	129%	52.8%	78.3%	84%	78.4%	87.2%	64.5%
c1ccc2c(NCCCn3ccnc3)c3oc4ccccc4c3nc2c1	-1.35% (active)	-19.3% (active)	-23.7% (active)	-23.1% (active)	10.5%	2.46% (active)	-30.9% (active)	-17.2% (active)	19.5%
N#Cc1nc(-c2ccccc2)oc1N1CC[C@@H](CO)C1	94%	99.7%	98.5%	95.1%	101%	103%	106%	100%	
CC(C)(C)Nc1nc2c(OCCc3ccccc3)cccn2c1-c1ccc(O)cc1	63%	45.8%	28.3%	57.5%	48.6%	73.3%	85.6%	97.3%	80.3%
COc1ccccc1/C=C/C=N/NC1=NC2C(S1)N(C)C(=O)N2C (stereo not drawn)	55.7%	11.1%	9.2% (active)	-24% (active)	48.3%	44.2%	5.69% (active)	24.5%	
CCN(CC)c1ccc(C=O)c(OCc2cn(CC(=O)Nc3ccc(Cl)cc3)nn2)c1	77.5%	52%	81.4%	80.9%	87.9%	72.9%	111%	81%	
